Screens deposited in PubChem by National Center for Advancing Translational Sciences (NCATS).
Compounds with a hit are over-represented: about 5.7% of the library has one in this group of screens.
KB-3-1 tox = KB-3-1 parental cell cytotoxicity; hit rate 1.4% among 400,000; KB-3-1 viability, CellTiter-Glo ATP luminescence, 72 h; Potency, µM (titrated, usually from 46.1 µM), actives largely listed as cytotoxic; AID 1347075; further: nearly all actives have a fitted effect of over 60% in size
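Cells are dispensed, compounds pinned in, plates held at 37 °C for 72 h, then CellTiter-Glo is added and luminescence read after 10 minutes. Cell line: parental KB-3-1 in phenol-red-free DMEM, 10% FBS.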
PI4K2A block = PI4K2A (human) kinase inhibition; hit rate 0.13% among 420,000; activity change, negative = inhibition, % at 76.9 µM; purified PI4K2A, ADP-Glo luminescence, 1 h; active compounds read low; AID 1346378; in the data active means activity change below about -50%; inconclusive means mostly about -30% to -49%
Target sequence (Q9BTU6 whole entry, looked up): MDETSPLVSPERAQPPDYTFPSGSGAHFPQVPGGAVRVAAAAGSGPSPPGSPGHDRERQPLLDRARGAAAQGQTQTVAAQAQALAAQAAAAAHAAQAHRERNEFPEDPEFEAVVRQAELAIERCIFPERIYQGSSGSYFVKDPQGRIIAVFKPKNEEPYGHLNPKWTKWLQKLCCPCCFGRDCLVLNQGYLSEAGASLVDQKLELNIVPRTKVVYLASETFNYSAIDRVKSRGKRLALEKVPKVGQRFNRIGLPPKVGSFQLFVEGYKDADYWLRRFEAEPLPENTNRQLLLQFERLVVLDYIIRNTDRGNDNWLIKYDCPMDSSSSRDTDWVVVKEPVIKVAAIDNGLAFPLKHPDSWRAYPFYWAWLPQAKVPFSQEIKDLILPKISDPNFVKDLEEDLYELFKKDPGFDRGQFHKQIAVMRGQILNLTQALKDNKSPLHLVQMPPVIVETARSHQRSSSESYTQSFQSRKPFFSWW
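Compounds are screened against recombinant PI4K2A using PI as substrate and ATP, the latter dispensed at 300 microM. Reactions run one hour at ambient temperature before ADP-Glo detection; full inhibition defined by wells lacking enzyme.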
A549 viability = A549 cytotoxicity, counter-screen for Nrf2 inhibitors; hit rate 0.16% among 390,000; Potency, µM (series often up to 46 µM), most hits filed as inhibitors; AID 504648; A549 ARE-Fluc cells, CellTiter-Fluor viability, 18-24 h
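A549 ARE-Fluc cells in 5% FBS OPTI-MEM, 5000 cells/well, rested 2 h then exposed to compounds in concentration-response for 18-24 h at 37 °C. Viability by CellTiter-Fluor fluorescence (Ex 405/Em 525) after 30 min; luciferase luminescence (BugLite, 15 min, RT) read afterwards.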
Nrf2 inh = inhibitors of Nrf2 signaling | A549 ARE-Fluc reporter, luciferase luminescence, 18-24 h | Potency, µM (series often up to 46 µM), actives largely listed as inhibitors | hit rate 2.1% among 360,000; further: nearly all actives have a fitted effect of over 60% in size
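Reporter: ARE-Fluc in A549. Exposure: 18-24 h, 37 °C, 5% CO2, 5% FBS OPTI-MEM. Readouts: fluorescent cytotoxicity (CellTiter-Fluor), then luminescent Nrf2 signal after BugLite.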
KB-V1 cytotox = kills drug-selected multidrug resistant KB-V1 cells; KB-V1 MDR cells viability, CellTiter-Glo, 72 h; Potency, µM (top dose mostly 46.1 µM), usual class: cytotoxic; hit rate 3.4% among 400,000; AID 1347076; further: nearly all actives have a fitted effect of over 60% in size
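qHTS viability screen in drug-selected KB-V1 MDR cells: 72 h compound treatment at 37 degrees C, ATP luminescence end point.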
Giardia kill = kills Giardia lamblia; AID 540267; activity change, % at 7.66 µM, hits read low; Giardia lamblia trophozoite viability; hit rate 0.15% among 340,000; in the data active means activity change below about -80%; inconclusive means between about -30% and that limit;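 further: parasites exposed to compound for two days anaerobically before the ATP read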
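Each well holds 100 Giardia trophozoites and compound. After two days (48 hrs) at 37 deg C in anaerobic conditions, ATP is quantified by luminescence.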
Numbers stand for hits; 0 = inactive; ? = inconclusive; - = no result given. Unless noted, the call rests on the fitted dose curve; in most records, active means well fitted curve in the direction sought with a large enough effect; inconclusive means small, poorly fitted or top-dose-only effect, or another doubt; inactive means no such curve, though single readings can be large; an effect the other way counts as inactive or inconclusive.

SMILES	KB-3-1 tox	PI4K2A block	A549 viability	Nrf2 inh	KB-V1 cytotox	Giardia kill
CCC(NC(=O)c1cc(COc2cc(C)c(Cl)c(C)c2)on1)c1ccncc1 (stereo not given)	0	0	0	0	0	0
CCCCNC(=O)[C@@H]1CC=C[C@@H]2CCN(CCCC)C(=O)[C@@H]21	0	-	-	-	0	-
Cc1cc2nc(CCN(C(=S)NCC3CCCO3)C3CCCC3)[nH]c2cc1C (stereo not given)	0	0	0	?	0	0
O=C(Nc1ccc(Oc2c(F)c(F)c(F)c(F)c2F)cc1)OC1CCN2Cc3ccccc3N=C12 (stereo not given)	8.2µM	0	20.6µM	23.1µM	?	0
O=C(NC1CC1c1ccccc1)N1CCC(c2nc3ccc(Cl)cc3[nH]2)CC1 (stereo not given)	-	0	-	-	-	-
O=C(NC1CCCCN(Cc2cccc(Cl)c2)C1=O)c1ccc(F)c(F)c1 (stereo not given)	-	0	-	-	-	-
COc1cc(CNn2nnnc2N)cc(Br)c1OCc1c(Cl)cccc1Cl	?	0	0	?	20.6µM	0
CCC1=C(OC(=O)N(CC)CC)N2C(=O)OC(=NCc3ccccc3)[C@]2(C)[C@H]2C1=CC[C@H]1C(=O)NC(=O)[C@H]12	0	0	0	18µM	0	0
COc1cccc(NC(=O)c2nn(-c3ccc(C)cc3)c(=O)n(C)c2=O)c1	0	0	0	-	0	-
COc1ccc(-n2nnc3c(=O)n(CC(=O)N4CCCC4)cnc32)cc1	0	0	0	-	0	0
COc1ccc(N(Cc2cccs2)C(=O)COc2cc(C)c(Cl)c(C)c2)cc1	-	0	0	?	-	-
CC(NCc1ccco1)C(=O)N1CCOCC1 (stereo not given)	-	0	-	-	-	-
C=CCC[C@@H](Cc1ccc(F)cc1)C(=O)OC[C@H](Cc1c[nH]c2ccccc12)NC(=O)[C@H](CC=C)CC(=O)N(CCO)Cc1ccccc1	0	0	?	?	0	0
CCN(CC(=O)Nc1cccc(F)c1)Cc1nc2ccccc2c(=O)[nH]1	0	0	0	0	0	0
COC(CNC(=O)[C@H](Cc1ccccc1)NCC(=O)NC1CCCCC1)OC	-	0	-	-	-	-
CCOCCCNC(=O)NC(CCC(C)C)c1c(-n2cccc2)sc2c1CCN(C)C2 (stereo not given)	-	0	0	?	-	-
CC(C)CNC(=O)c1ccccc1NC(=O)c1ccc(CSc2ccccc2)cc1	0	0	0	0	13µM	0
CSc1ccc(CN(C)Cc2nc3ccccc3c(=O)[nH]2)cc1	0	0	0	0	20.6µM	0
CC(C)C[C@H](NC(=O)OC(C)(C)C)C(=O)N/N=C/c1ccc2nccnc2c1	0	0	0	0	0	0
O=C(NC(=S)NNC(=O)c1ccc(Cl)cc1Cl)c1cccnc1	0	0	0	0	0	0
CCC(Oc1ccccc1)C(=O)Nc1ncc([N+](=O)[O-])s1 (stereo not given)	0	0	?	?	0	-88
NC(=NCCc1ccc(Cl)cc1)NS(=O)(=O)c1ccc(F)cc1	?	0	0	0	15µM	0
Cc1onc(-c2ccccc2Cl)c1C(=O)OCC(=O)Nc1ccc2c(c1)OCO2	0	0	0	?	0	0
Cc1ccc(-c2nc(C(Cl)Cl)c3ccccc3n2)cc1	20.6µM	0	?	?	20.6µM	0
COc1ccc(Nc2nc(NC(C)(C)C)nc(N3CCCC3)n2)c(OC)c1	0	0	?	?	18µM	0
SMILES	KB-3-1 tox	PI4K2A block	A549 viability	Nrf2 inh	KB-V1 cytotox	Giardia kill
COC(=O)[C@]12C[C@H](CC(=O)N3CCN(C(=O)c4ccco4)CC3)C(=O)N(Cc3ccco3)C1=C[C@H](C(C)(C)C)O[C@@H]2C	-	0	-	-	-	-
Cc1nc(-n2nnc3ccccc32)c2c3c(sc2n1)CCCC3	?	0	0	-	13µM	0
Cc1ccc(-c2c(C(=O)NCC(C)C)oc(=O)c3ccccc23)cc1	-	0	-	-	-	-
CC(C)C(=O)N(Cc1cc2ccccc2[nH]c1=O)C(C)C	0	0	0	-	16µM	0
CN(CC(=O)Nc1ccc(F)cc1)C(=O)c1cccc(S(=O)(=O)N2CCN(c3ccccc3)CC2)c1	?	0	0	?	?	?
O=C(c1cnc2ccc3ccccc3c2c1)c1cc(F)ccc1O	?	0	0	0	3.7µM	0
COc1ccc(N(CC(=O)Nc2ccccc2OC)S(=O)(=O)c2ccc(NC(C)=O)cc2)cc1	21µM	0	0	0	?	0
CCOc1ccc2c(c1)C(C)=CC(C)(C)N2S(=O)(=O)c1ccc(NC(C)=O)cc1	1.6µM	0	0	?	1.3µM	0
O=C(COC(=O)c1ccccc1C(=O)c1ccc(Cl)c([N+](=O)[O-])c1)NC1CCCCCC1	?	0	?	20.6µM	0	0
CCOc1cc(-c2ccc(OC(=O)c3ccc(Cl)cc3)c(OC)c2)cc(=O)c2c(C)oc(C)c12	-	0	0	0	-	-
CC12CCC=CC1=C(C=O)C1C2CCC2(C)C(O)CCC12 (stereo not given)	18µM	0	0	0	?	0
CC(OC(=O)c1ccccc1Nc1ccc(SC(F)F)cc1)C(N)=O (stereo not given)	0	0	0	25.9µM	?	0
Cc1cccc2cc(CN(Cc3ccco3)C(=O)NC3CCCCC3)c(=O)[nH]c12	0	0	0	0	3.7µM	0
Cn1c(SCc2ccc(F)cc2)nc2ccc(C(=O)NCc3ccc(Cl)cc3)cc21	0	0	0	14.6µM	0	-
Cc1ccc(S(=O)(=O)N(Cc2ccccc2)c2ccccc2C(=O)NCc2cccnc2)cc1	?	0	0	0	23µM	0
Cc1nn(C)c(Oc2ccccc2)c1CCNS(=O)(=O)c1ccc(Cl)cc1	?	0	0	?	18µM	0
COc1ccc(NC(=O)c2c(C)nn(Cc3ccccc3)c2Cl)cc1S(=O)(=O)N1CCOCC1	0	0	0	20.6µM	0	0
COc1ccc(S(=O)(=O)Nc2cccc3c2O[C@H](CN(C)Cc2ccc(Oc4ccccc4)cc2)[C@@H](C)CN([C@H](C)CO)C3=O)cc1	?	0	0	16µM	0	?
CC(=O)N(CC(O)CO)c1c(I)c(C(=O)NCCO)c(I)c(C(=O)NCC(O)CO)c1I (stereo not given)	-	0	-	-	-	-
COc1ccc(-c2[nH]c(-c3ccc4c(c3)OCO4)nc2-c2ccccc2)cc1	?	0	?	21µM	?	0
COc1ccc(CN2CCN(C(=O)c3ccc(S(=O)(=O)N4CCCCCC4)cc3)CC2)cc1F	23µM	0	0	9.2µM	?	0
O=S1(=O)CCOC[C@H](c2ccccc2)N1Cc1ccc(F)cc1	0	-	-	-	0	-
Cc1ccc(NC(=O)c2cc3c([nH]c2=O)CC(C)(C)CC3=O)cc1	0	-	-	-	0	-
COc1ccc(C(CCNC(C)c2ccccc2)C(C)C)cc1 (stereo not given)	0	0	0	0	?	0
CCc1ccc(-c2csc(NC(=O)C3=NN(c4ccccc4)C(=O)CC3)n2)cc1	0	0	0	18.4µM	0	?
CCOc1ccccc1N1CCN(C(=O)c2cc3c(C)cc(C)cc3[nH]2)CC1	18µM	0	?	?	23µM	0
COc1cc2c(cc1OC)C(C)N(C(=O)c1nccnc1C(=O)O)CC2 (stereo not given)	0	0	0	0	0	0
COc1ccc(CNS(=O)(=O)CC2NCCc3ccccc32)cc1 (stereo not given)	-	0	-	-	-	-
